The panel holds about 83,000 compounds, 20% with a hit somewhere; the sample as a whole holds those more often.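 Method: cells in 96-well plates; compound added at one concentration; 48 h incubation; percent growth measured; values under 10 scored active.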 The source made the active and inactive calls.
The compounds below were run on IGROV1 ovarian (assay: NCI-60 one-dose screen, 48 h (100 = growth as untreated, 0 = no growth, -100 = all killed)). Conditions: 10 µM unless noted.
Protocol: Growth inhibition of the IGROV1 human tumor cell line is measured as a screen for anti-cancer activity. Cells are grown in 96 well plates and exposed to the test compound for 48 hours. Compounds are tested at a single concentration, which is 10^-5 M for most compounds. The reported endpoint is percent growth (GI% or GIPRCNT), where numbers from 0 - 100% represent growth inhibition, and numbers from -100% - 0 represent cell death. For example, a value of 40 represents 60% growth inhibition. A value of 0 means no net growth occurred over the course of the experiment. A value of -40 indicates 40% of cells at the beginning of the experiment died by the end of the experiment. A value of -100 means all cells are dead at the end of the experiment.
NCI-60 Human Tumor Cell Lines Screen was performed using the standard one-dose NCI protocol, which is described in more detail at https://dtp.cancer.gov/discovery_development/nci-60/default.htm.
Compounds with GIPRCNT values below 10 were considered active. Activity score was based on GIPRCNT using the following formula: […]
Score is 0 for GIPRCNT values of 100 or above, 50 for GIPRCNT values of 0, and 100 for GIPRCNT values of -100.

Structure (SMILES)	growth
COc1ccc(C#Cc2ccc(=O)oc2-c2cc(OC)c(OC)c(OC)c2)cc1O	37.5% (inactive)
COc1ccc(Nc2ncccc2/C=C/C(=O)c2cc(OC)c(OC)c(OC)c2)cc1	-2.98% (active)
Clc1ccccc1-c1cnn2cc(-c3ccccc3)cnc12	78.6% (inactive)
CCOC(=O)c1nn(CC(O)c2ccccc2)c(NC(=O)Nc2cccc(F)c2)c1C (stereo not given)	109% (inactive)
O=C(Nc1cnc(Nc2ccc(N3CCOCC3)nc2)nc1Oc1ccc(C(F)(F)F)cc1)c1ccncc1	94% (inactive)
Cc1ccc(Cl)cc1NC(=O)c1sc2nc3c(cc2c1N)C(=O)CCC3	75.7% (inactive)
C=C1C(=O)O[C@H]2[C@H]1CC/C(COC(=O)/C=C\C(=O)NCc1ccc(Cn3c(=O)sn(CCCCC)c3=O)cc1)=C\CC[C@@]1(C)O[C@@H]21	58% (inactive)
Cc1ccc(-c2nc(-c3cn(C)c4ncccc34)cs2)cc1	-0.0952% [100 µM] (active)
O=C(Nc1ccccc1N1CCCC1=O)c1oc2ccc(F)cc2c1-c1cnn(-c2ccccc2)c1	65.7% [50 µM] (inactive)
C=C1C(=O)O[C@H]2[C@H]1CC/C(COC(=O)CSCSCC(=O)OC/C1=C/CC[C@@]3(C)O[C@H]3[C@H]3OC(=O)C(=C)[C@@H]3CC1)=C\CC[C@@]1(C)O[C@@H]21	0.96% (active)
CCN1C(=O)N(CC)C2C1NN=c1s/c(=C\c3ccc(C(F)(F)F)cc3)c(=O)n12 (stereo not given)	18.7% (inactive)
N#CC1CCc2c(c(-c3ccc4nc(N)sc4c3)nc3ccc4[nH]ncc4c23)C1 (stereo not given)	53.2% (inactive)
O=C(/C=C/c1ccccc1)c1ccc(Nc2nc(Nc3ccc(F)cc3)nc(Nc3ccc(Cl)cc3)n2)cc1	90.8% (inactive)
O=c1ccc(=O)n(-c2nc(-c3ccc([N+](=O)[O-])cc3)cs2)[nH]1	99.3% (inactive)
CCC1S/C(=N\N=C(\C)c2cc3cc(Cl)ccc3o2)N(c2ccccc2)C1=O (stereo not given)	671% (inactive)
CCN1CCN(C(=O)[C@]23CC[C@@H](C)[C@H](C)[C@@H]2C2=CC[C@@H]4[C@@]5(C)C/C(=C/c6cccnc6)C(=O)C(C)(C)[C@@H]5CC[C@@]4(C)[C@]2(C)CC3)CC1	50.9% (inactive)
COc1ccc(C(=S)N2CCN(c3ccc(Cl)cc3)CC2)cc1	109% (inactive)
CN1C(=O)/C(=C/c2ccc(C(=O)Nc3ncc(Cc4cccc(Cl)c4)s3)cc2)SC1=S	61.9% (inactive)
COc1cc(/C=N/Nc2ccc(Br)cc2)cc(OC)c1OC	57.3% (inactive)
COc1ccc(N2CCN(C(=O)c3sc4nc(C)c(Br)c(C)c4c3N)CC2)cc1	91.2% (inactive)

Structure (SMILES)	growth
Cn1cc(-c2ccc(-c3cn(C)c4ccc(Cl)cc34)[nH]2)c2cc(Cl)ccc21	-45.9% (active)
O=S1(=O)C=C(c2ccccc2)C(c2ccccc2)=C1	11.7% (inactive)
O=C(C1CCCCC1)[C@@H]1[C@]2(C(=O)NC3CCCCC32)[C@@H]2CCCN2[C@@]12C(=O)NC1CCC(Cl)CC12 (stereo not given in full)	-70.3% [100 µM] (active)
COc1ccc2c(c1)c(-c1nc(-c3c[nH]c4ncccc34)cs1)cn2CCO	43.4% (inactive)
CCOC(=O)c1cc(C(=O)c2cc(OC)c(OC)c(OC)c2)n2ccccc12	49.6% (inactive)
Cc1ccc2c(-c3nnc(N)s3)cc(=O)oc2c1C	98.5% (inactive)
COc1ccc(CCN(CC(=O)N(CC(N)=O)C2CCC[C@@H]2OCc2ccccc2)C(=O)CN(C(=O)CN(CCc2ccc(Cl)cc2)C(=O)CN(C(=O)CN(C)Cc2ccccc2F)[C@H](C)C2CCCCC2)[C@H](C)C2CCCCC2)cc1OC (stereo not given in full)	43.4% (inactive)
O=C(NNC(=O)c1nc2cc(F)ccc2n2cccc12)c1cnccn1	35.6% (inactive)
Cc1ccnc(Nc2ccc([N+](=O)[O-])c(NCCN3CCOCC3)n2)c1	28.4% (inactive)
CN(C)CCCC1(c2ccc(F)cc2)OCc2cc(-c3ccc4cc[nH]c4c3)ccc21 (stereo not given)	23% (inactive)
N#C/C(=C\c1ccc(-c2cccc(C(F)(F)F)c2)o1)c1ccccc1	59.9% (inactive)
c1ccc2c(c1)CCCc1nnc3nc4ccccc4n3c1-2	43.7% (inactive)
Fc1ccc2[nH]cc(-c3nc(-c4c[nH]c5ccncc45)cs3)c2c1	-43.2% (active)
CC1(C)[C@@H](O[C@@H]2OC[C@@H](O[C@@H]3O[C@H](CO)[C@@H](O)[C@H](O)[C@H]3O[C@@H]3OC[C@@H](O)[C@H](O)[C@H]3O)[C@H](O)[C@H]2O[C@@H]2O[C@H](CO)[C@@H](O)[C@H](O)[C@H]2O)CC[C@]2(C)[C@H]3CC[C@]45OC[C@@]6(CC[C@](C)(C=O)C[C@H]64)[C@H](O)C[C@@]5(C)[C@]3(C)CC[C@@H]12	-71.7% (active)
C=CCn1c(SCC(=O)Nc2ccc(/C(C)=N/O)cc2)nnc1-c1cc(-c2ccc(S(N)(=O)=O)cc2)nc2ccccc12	30.9% (inactive)
COc1cccc(/C=C/C(=O)c2cccc(Nc3nc(Nc4ccccc4)nc(Nc4ccccc4)n3)c2)c1	77.5% (inactive)
O=C(NC(Cc1nnc2n(Cc3ccccc3)c(=O)c3c4c(sc3n12)CCCC4)c1ccccc1)c1ccccc1 (stereo not given)	54.9% (inactive)
NC(=O)c1c(NC(=O)c2cccs2)sc2c1CCC(=O)C2	29.7% (inactive)
COc1cc(OC)cc(-c2ccc(-c3ccc(C(=N)N)o3)o2)c1	58.1% (inactive)
Cc1cc2c(cc1C)N(C(=O)CCl)CC(=O)N2	43.1% (inactive)

Reference: PubChem BioAssay (NCI)
